{"source": "PubChem BioAssay AID1508600", "about": "(Functional Genomics Laboratory (NCATS/FGL), 2020)", "note": "The campaign covered roughly 53,000 sequences. About 3,700 (7%) were called active. Shown is part of a subset that was picked to be rich in actives. Values without a mark were called inactive.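 The calls were made as follows: active = gene knockdowns whose robust z-score for IL-1 alpha signal is at least 2 or at most -2, so actives lie on both sides; inactive = the rest.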", "data": [{"assay": "Components of the Cytosolic LPS Sensing Pathway: Gene Identification via Genome-wide siRNA Screen;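 also: robust z of the log signal after scaling to non-targeting control siRNA wells of the plate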", "details": "RAW264.7 macrophages, IL-1a HTRF, actives lie on both sides, screened at 100 nM (by protocol), cells primed 5 h with Pam3CSK4 first", "procedure,_shortened": "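Three distinct siRNAs per gene were tested singly at 100 nM in RAW264.7 macrophages. Following Pam3CSK4 priming and 24 hour LipidA transfection, IL-1a secretion was read by HTRF.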", "values": [{"sequence": "GGUAACUUCCCAGGAGGGATT against Bcl9", "z-score": 0.549}, {"sequence": "GGCUGUUCUCUAGAUGAAUTT against 1810065E05Rik", "z-score": -1.54}, {"sequence": "GGCCUACGAGAGGCAAAAATT against Hnf1a", "z-score": "-2.05 (active)"}, {"sequence": "GCCCUAAUCUAUGGGACAUTT against Tmem179", "z-score": "3.06 (active)"}, {"sequence": "CCCAAAGCGUGACUGUCAATT against Sema4b", "z-score": -0.623}, {"sequence": "GCAGCUUUGAAAUUGUCCATT against Stard5", "z-score": -1.72}, {"sequence": "GGUGUACGAGAUCCAGGACTT against Eif3l", "z-score": -0.699}, {"sequence": "GGUGCUUCUCUAAGAUAAUTT against Ddias", "z-score": 0.776}, {"sequence": "GGAGGAAGAGGAGAAUCUATT against Supt6", "z-score": "-2.57 (active)"}, {"sequence": "GCAGAAGCGUGGCAUUGUATT against Ins2", "z-score": 0.5}, {"sequence": "GGAGAGAGAUGAAAUUUGATT against Kif26b", "z-score": 1.79}, {"sequence": "GGACAAAAGACAAUCGAGATT against Parp2", "z-score": -0.273}, {"sequence": "GGUGACUCCAAGAAUGUGGTT against Wfdc1", "z-score": -0.703}, {"sequence": "GCUAGGUGUUUGAAGCCUCTT against Mixl1", "z-score": -0.834}, {"sequence": "ACAUACCAGUCUCUGUACCTT against Pigu", "z-score": -1.56}, {"sequence": "GGCUCCUGUGCAUAUCUAATT against Olfr116", "z-score": -0.449}, {"sequence": "GCACCAUCGACUAAUCAAATT against 1700029J07Rik", "z-score": 1.12}, {"sequence": "CGCCAGCAGAACUCAAAUATT against Gm11992", "z-score": 0.623}, {"sequence": "GGAUACAAGAAACCUUAAGTT against Os9", "z-score": 1.09}, {"sequence": "GGCUCUUCUUAUGCACCCUTT against Pdyn", "z-score": -0.543}, {"sequence": "GAAAAAUAAUGGAGUUUGGTT against Gtf2h5", "z-score": 0.513}, {"sequence": "GGCUAAAUGCCGAUGUACUTT against Gapvd1", "z-score": "2.08 (active)"}, {"sequence": "GGAUGCAGCUAACAAUUACTT against Tuba8", "z-score": 1.05}, {"sequence": "GCUAUAAUGCUGGAGUCAATT against P3h2", "z-score": 0.27}, {"sequence": "GUGGAAAUGUACUUCUCUGTT against Olfr257", "z-score": 0.435}, {"sequence": "GGCCCUGUUGCUAUGUGUUTT against Map1s", "z-score": "2.06 (active)"}, {"sequence": "GGUUGAUGAGUUUAGGUUUTT against Cpsf2", "z-score": 0.264}, {"sequence": "GGACUUCAGUGAGGAUCAATT against Scg5", "z-score": 0.866}, {"sequence": "GAAAAUGGUCACUACUGAGTT against S100a8", "z-score": -0.0863}, {"sequence": "GCCUCUUAAUGCUUUUGUATT against Sfxn1", "z-score": -0.272}, {"sequence": "GGGACAAUUAGAAAGACAUTT against Mtif2", "z-score": 0.982}, {"sequence": "GGAUGUAUGCCAAAGAAUUTT against Fmo5", "z-score": -0.0456}, {"sequence": "GGAUACAUUGAGAAAGACUTT against Tor1aip2", "z-score": "2.43 (active)"}, {"sequence": "CCCAGUUAGAAUUGUUAUCTT against Snx16", "z-score": 1.29}, {"sequence": "CCCAUCAAAAGAAUCCACATT against Snrnp70", "z-score": "-2.51 (active)"}, {"sequence": "AGUCUUCACGUUUCAUUUATT against Olfr1195", "z-score": 0.32}, {"sequence": "GGAAGAAGAAGGUGUAACCTT against Defb39", "z-score": 0.567}, {"sequence": "GGAGAUCUGUGAUGAGGUGTT against Nudt22", "z-score": "2.07 (active)"}, {"sequence": "GGAAUGAUAGAAAAUGGACTT against Gvin1", "z-score": "-2.16 (active)"}, {"sequence": "CGCAACCUGUCACAUAAUATT against Bmpr2", "z-score": -0.238}, {"sequence": "AAAAGCUUCACCUAACUAUTT against Ascc1", "z-score": 1.73}, {"sequence": "GGACAACCUUUACUUCUCUTT against Rhox9", "z-score": "-2.78 (active)"}, {"sequence": "CCAUACCGAUCAAAUUCCCTT against Pfn2", "z-score": -0.596}, {"sequence": "CGGACUCUGUGUUCUUAGATT against Alg3", "z-score": "2.68 (active)"}, {"sequence": "GGGUCAAGGUAGUAGUACCTT against Tob1", "z-score": 0.275}, {"sequence": "GGCACAGAAUAUCCACCACTT against Olfr283", "z-score": -1.01}, {"sequence": "GGAAUUCCUUCACAUCUGGTT against Tc2n", "z-score": 0.4}, {"sequence": "CCACAUGCCUGAGAGAUUCTT against Spp2", "z-score": 1.28}, {"sequence": "GGAAAGCUUGAAUGUUGAGTT against Mup3", "z-score": 1.44}, {"sequence": "GCACUUUCCUUUAUUGUGUTT against Fam117a", "z-score": -1.41}, {"sequence": "GCCGUCAGACAAGGAGGAATT against Magi1", "z-score": "2.43 (active)"}, {"sequence": "GGACAUCCUCUUACAGUGGTT against Zg16", "z-score": 0.333}, {"sequence": "GGUCUUUGACAUUUUGAAUTT against Lrrk2", "z-score": -0.295}, {"sequence": "GGAAGAUGUAUUCUUCUCCTT against Gemin4", "z-score": 0.499}, {"sequence": "GGAGCUAGAUAGGAAAAAATT against Vill", "z-score": -1.44}, {"sequence": "CGUGGACAUCGAUAUCACCTT against Slc26a8", "z-score": -0.737}, {"sequence": "GGCUGUUUUUGCCGGUAUCTT against Teddm3", "z-score": 1.58}, {"sequence": "GGAGUGGACUCACGUCUAATT against Med23", "z-score": 0.717}, {"sequence": "GCGGUCCAUCAUCAAACUCTT against Rpap2", "z-score": -1.3}, {"sequence": "GGCCUUAGGAAUCAAGUUGTT against 9530053A07Rik", "z-score": 1.24}, {"sequence": "GCUCAGACAAGAAUUGCUATT against Specc1", "z-score": -0.612}, {"sequence": "CCACCAGGGAUCGUUAUAATT against Phyh", "z-score": "2.25 (active)"}, {"sequence": "GGACAUGAUCGACGACUACTT against Zfyve28", "z-score": 0.109}, {"sequence": "GGCUUCCUAUCUGAUUACUTT against Acsl4", "z-score": 0.498}, {"sequence": "CAACCGUUGUGGCCAUGACTT against Olfr59", "z-score": -0.332}, {"sequence": "GGAAAGUCAGGAUGAAUAUTT against Cst9", "z-score": 0.0511}, {"sequence": "GGACAAUUACAACACUCAATT against Ablim3", "z-score": -0.00526}, {"sequence": "GGAAAAUGUCCGUAAAAGGTT against Dtx2", "z-score": 0.196}]}]}
